# This is one part of a sample in which hits are shown more often than they occur.
# miR-122 inh = activators of miR-122 sensor in Huh7 cells; Huh7 psiCHECK-miR122 Renilla luciferase sensor, 48 h; activation, % at 12.5 µM; 0.14% of 340,000 active; AID 623901;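 active = mean activation of 30% or more, with every replicate also reaching 30%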;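 note: 0% = median of neutral control wells and 100% = median of positive control wells; higher luciferase signal means stronger suppression of miR-122 activity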
# Numbers without * were called inactive.
SMILES,miR-122 inh
COCC#Cc1cnc2c(c1)C(=O)N([C@H](C)CO)C[C@H](C)[C@H](CN(C)C(=O)Nc1c(C)noc1C)O2,-22
CO[C@H]1CN(C)C(=O)c2cc(NC(C)=O)ccc2OC[C@@H](C)N(C(=O)CN(C)C)C[C@@H]1C,0
CCC(=O)Nc1ccc2c(c1)OC[C@H](C)NC[C@@H](C)[C@H](OC)CN(C)C2=O,3
COc1ccc(C#Cc2ccc([C@@H]3[C@H](CO)N4CCCCN(C(=O)Nc5ccccc5)C[C@@H]34)cc2)cc1,36*
C[C@H]1CN([C@@H](C)CO)C(=O)c2cc(-c3ccncc3)cnc2O[C@@H]1CN(C)C(=O)c1ccccc1F,-10
C[C@@H]1CN([C@H](C)CO)S(=O)(=O)c2ccc(-c3cccc(C(=O)N(C)C)c3)cc2O[C@@H]1CN(C)C(=O)Nc1ccccc1,-31
O=C(NC[C@H]1N[C@H](CO)[C@H]1c1ccccc1)c1ccccc1F,-108
CCC(=O)N(C)C[C@H]1Oc2cc(-c3cccc(C#N)c3)ccc2S(=O)(=O)N([C@H](C)CO)C[C@@H]1C,2
C[C@H]1CN([C@@H](C)CO)S(=O)(=O)c2ccc(-c3ccccc3)cc2O[C@@H]1CN(C)Cc1ccccc1C(=O)O,-26
CCCC#Cc1ccc2c(c1)O[C@@H](CN(C)S(C)(=O)=O)[C@H](C)CN([C@@H](C)CO)S2(=O)=O,1
COCC(=O)N(C)C[C@H]1Oc2cc(-c3ccccc3F)ccc2S(=O)(=O)N([C@H](C)CO)C[C@H]1C,46*
C[C@H](CO)N1C[C@H](C)[C@H](CN(C)C(=O)C2CCC2)Oc2cc(-c3ccc(C(=O)N(C)C)cc3)ccc2S1(=O)=O,55*
C[C@@H]1CN([C@H](C)CO)S(=O)(=O)c2ccc(-c3ccccc3)cc2O[C@@H]1CN(C)C(=O)c1ccc2c(c1)OCO2,36*
COc1ccc(OC)c(-c2cc(C3CCN(c4cc(Cl)nc(N)n4)CC3)[nH]n2)c1,46*
C[C@@H]1CN([C@H](C)CO)C(=O)c2cc(C#CCc3ccccc3)cnc2O[C@H]1CN(C)Cc1cccc(C(=O)O)c1,2
COc1cccc(-c2cnc3c(c2)C(=O)N([C@H](C)CO)C[C@H](C)[C@@H](CN(C)CC2CCOCC2)O3)c1,5
COCC#Cc1cnc2c(c1)C(=O)N([C@H](C)CO)C[C@@H](C)[C@@H](CN(C)C(=O)Cc1ccccc1)O2,1
CC(=O)N(C)C[C@H]1Oc2cc(C#C[C@@H](C)O)ccc2S(=O)(=O)N([C@H](C)CO)C[C@@H]1C,6
CCC(=O)N(C)C[C@H]1Oc2ncc(C#Cc3ccc(OC)cc3)cc2C(=O)N([C@H](C)CO)C[C@H]1C,-4
CCNC(=O)C[C@H]1CC[C@H]2[C@@H](COc3ccc(NC(=O)c4ccccc4)cc3C(=O)N2C)O1,50*
C[C@H](CO)N1C[C@H](C)[C@H](CN(C)Cc2ccccn2)Oc2ncc(Br)cc2C1=O,-3
COc1ccc(S(=O)(=O)Nc2ccc3c(c2)C(=O)N([C@@H](C)CO)C[C@H](C)[C@H](CN(C)C(=O)Nc2ccccc2)OCCCC[C@@H](C)O3)cc1,-120
C/C=C/c1ccc2c(c1)O[C@@H](CN(C)C(=O)c1ccc3c(c1)OCO3)[C@@H](C)CN([C@@H](C)CO)S2(=O)=O,-1
CCOc1ccc(-c2nnc(SCC(=O)Nc3ccc4c(c3)c3ccccc3n4CC)n2N)cc1,54*
COCC(=O)N(C)C[C@H]1Oc2cc(-c3ccc(C#N)cc3)ccc2S(=O)(=O)N([C@H](C)CO)C[C@H]1C,59*
SMILES,miR-122 inh
C[C@@H]1CN([C@@H](C)CO)S(=O)(=O)c2ccc(Br)cc2O[C@@H]1CN(C)C(=O)CC1CC1,-7
O=C(Nc1ccc(N2CCOCC2)c(S(=O)(=O)Nc2cc(Cl)ccc2Cl)c1)c1cccnc1,-325
C[C@H](CO)N1C[C@H](C)[C@H](CN(C)Cc2ccccc2C(=O)O)Oc2ncc(C3=CCCCC3)cc2C1=O,0
CCOc1ccc(NC(=S)N(CCCN2CCCC2)Cc2cccn2Cc2ccc(Cl)cc2)cc1,33*
CC(C)NC(=O)N(C)C[C@H]1Oc2ncc(C3=CCCCC3)cc2C(=O)N([C@@H](C)CO)C[C@H]1C,-3
O=C(C1CCCCC1)N1[C@H](CO)[C@@H]2c3ccccc3N(S(=O)(=O)c3ccccc3)C[C@@H]21,-96
Cc1ccc(-c2cnc3c(c2)C(=O)N([C@@H](C)CO)C[C@@H](C)[C@@H](CN(C)C(=O)c2ccncc2)O3)cc1,7
C[C@@H]1CN([C@@H](C)CO)S(=O)(=O)c2ccc(-c3ccncc3)cc2O[C@@H]1CN(C)C(=O)C1CC1,2
COCC(=O)N(C)C[C@H]1Oc2cc(-c3cccc(F)c3)ccc2S(=O)(=O)N([C@H](C)CO)C[C@H]1C,14
C[C@H]1CN([C@@H](C)CO)C(=O)c2cc(C#Cc3ccccc3)cnc2O[C@@H]1CN(C)C(=O)c1ccccn1,2
C[C@H](CO)N1C[C@H](C)[C@@H](CN(C)Cc2cccc(F)c2)Oc2ncc(Br)cc2C1=O,-7
CCOC(=O)/C(C#N)=C1/C=CN(Cc2ccccc2)C=N1,33*
CN1C(=O)c2cc(NC(=O)c3cccc(F)c3)ccc2OC[C@@H]2O[C@H](CC(=O)Nc3ccccc3)CC[C@H]21,55*
C[C@H]1CN([C@@H](C)CO)C(=O)c2cc(-c3cncnc3)cnc2O[C@@H]1CN(C)Cc1ccccc1,-4
COCC#Cc1cnc2c(c1)C(=O)N([C@H](C)CO)C[C@H](C)[C@@H](CN(C)Cc1ccccc1)O2,-1
C[C@@H]1CN([C@@H](C)CO)C(=O)c2cc(C#CC3CC3)cnc2O[C@H]1CN(C)C,3
CC(C)CC#Cc1ccc2c(c1)O[C@@H](CN(C)C(=O)C1CCOCC1)[C@H](C)CN([C@H](C)CO)S2(=O)=O,-6
Cc1ccc(Nc2nc(C(=O)NCc3ccco3)cs2)cc1,-162
C[C@H](CO)N1C[C@H](C)[C@@H](CN(C)Cc2cccc(F)c2)Oc2ncc(C3=CCCCC3)cc2C1=O,-9
C[C@H](CO)N1C[C@H](C)[C@@H](CN(C)CC2CCOCC2)Oc2cc(Br)ccc2S1(=O)=O,1
C[C@H]1CN([C@@H](C)CO)S(=O)(=O)c2ccc(C#Cc3ccc(F)cc3)cc2O[C@@H]1CN(C)S(=O)(=O)c1cn(C)cn1,-44
C[C@@H]1CN([C@H](C)CO)C(=O)c2cc(-c3cccc(F)c3)cnc2O[C@@H]1CN(C)C(=O)c1ccccn1,0
C[C@@H]1CN([C@@H](C)CO)C(=O)c2cc(-c3ccc(C(=O)N(C)C)cc3)cnc2O[C@@H]1CN(C)Cc1ccc(C(=O)O)cc1,-1
CC(C)CC#Cc1cnc2c(c1)C(=O)N([C@@H](C)CO)C[C@@H](C)[C@H](CN(C)C(=O)C1CCCCC1)O2,6
CCC(=O)N(C)C[C@@H]1Oc2ncc(C#Cc3ccc(OC)cc3)cc2C(=O)N([C@H](C)CO)C[C@H]1C,3
SMILES,miR-122 inh
C[C@H]1CN([C@@H](C)CO)C(=O)c2cc(-c3cccc(C#N)c3)cnc2O[C@H]1CN(C)C,4
C[C@@H]1CN([C@@H](C)CO)S(=O)(=O)c2ccc(Br)cc2O[C@@H]1CN(C)CC1CCOCC1,6
C[C@H]1CN([C@@H](C)CO)C(=O)c2cc(-c3ccc(F)cc3)cnc2O[C@H]1CN(C)Cc1ccccn1,-5
COc1ccccc1-c1ccc2c(c1)O[C@@H](CN(C)C(=O)Nc1ccccc1)[C@H](C)CN([C@H](C)CO)S2(=O)=O,-3
COc1cccc(N2CCN(c3ncnc4c3[nH]c3ccc(F)cc34)CC2C)c1 (stereo not drawn),32*
C[C@H]1CN([C@@H](C)CO)C(=O)c2cc(C#CC3(O)CCCC3)cnc2O[C@@H]1CN(C)Cc1ccncc1,2
Cc1ccc(S(=O)(=O)N(C)C[C@H]2Oc3cc(C#CC4CCCC4)ccc3S(=O)(=O)N([C@@H](C)CO)C[C@@H]2C)cc1,-62
Cc1noc(C)c1NC(=O)N(C)C[C@H]1Oc2ncc(C#CCC(C)C)cc2C(=O)N([C@H](C)CO)C[C@@H]1C,-1
